This is an account of results in PubChem BioAssay.

Usually inhibition stands for the relative decrease from the control value, in per cent.

The nature of experiment [1]: antimalarial activity against Dd2 strain (AID 2302;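 active = growth inhibition above 50% at the single 2 µM test dose, taken to imply half-maximal potency below 2 µM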;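 note: 0% = DMSO untreated growth and 100% = chloroquine plus artemisinin killed control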). As to conditions: P. falciparum Dd2 in RBCs, LDH growth readout, 72 h; at 2 µM; active compounds read high.
Experiment [2] can be described thus: HepG2 cytotoxicity, primary screen, cytotoxicity control for P. falciparum antimalarial project, cell-based, ATP luminescence (AID 2303;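 active = inhibition above 50%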;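 note: 0% = DMSO wells and 100% = digitonin-killed cells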). As to conditions: HepG2 viability, 24-48 h, at 10 µM, active compounds read high.
Experiment [3] addresses L-lactate dehydrogenase (Plasmodium falciparum (isolate CDC / Honduras)) (UniProt Q27743). The experiment in a line: PfLDH activity inhibition – cell lysate, 3D7 strain, counter-screen for P. falciparum growth inhibition project (AID 2304).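 Note: 0% = vehicle and 100% = reference inhibitor.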 As to conditions: P. falciparum 3D7 crude extract, LDH APAD/NBT absorbance; at 2 µM; active compounds read high. For orientation: The purpose of a counterscreen is to sort out artefacts and off-target activity.

Experiment [4] in a line: inhibition of 3D7 malaria parasite growth – strain 3D7 (AID 2306).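 Note: 0% = DMSO wells and 100% = chloroquine plus artemisinin control wells.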 As to conditions: P. falciparum 3D7 erythrocytic growth, LDH absorbance, 72 h; at 2 µM; active compounds read high.
Experiment [5] addresses Calcium-dependent protein kinase 1 (Plasmodium falciparum (isolate 3D7)) (UniProt P62344). Description: PfCDPK1 kinase inhibitors, biochemical, TCAMS library (AID 1159585; cut-off not given, nearly all actives have IC50 up to about 0.98 µM;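 note: inhibitors leave more ATP so luminescence rises with inhibition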). As to conditions: recombinant PfCDPK1, Kinase-Glo ATP depletion luminescence.
The target in experiment [6] is Plasmodium falciparum protein kinase 6 (PK6, PF3D7_1337100) (UniProt Q8IDW1). Description: PfPK6 kinase inhibitors, biochemical, TCAMS library (AID 1159586). As to conditions: recombinant PfPK6, Kinase-Glo ATP depletion luminescence. Background: In Kinase-Glo more light means more ATP remaining.
Experiment [7] deals with Protein kinase 7 (PK7), Plasmodium falciparum 3D7 (PF3D7_0213400) (UniProt Q7YTF7). Description: inhibition of Plasmodium PK7 catalytic activity – biochemical, TCAMS antimalarial set, Kinase-Glo luminescence (AID 1159587). As to conditions: recombinant PfPK7, Kinase-Glo ATP depletion luminescence.
Experiment [8] addresses Calcium-dependent protein kinase 4 (Plasmodium falciparum (isolate 3D7)) (UniProt Q8IBS5). The experiment in a line: PfCDPK4 kinase inhibitors, biochemical, TCAMS library (AID 1159588; cut-off not given, nearly all actives have IC50 up to about 0.91 µM). As to conditions: recombinant PfCDPK4, Kinase-Glo ATP depletion luminescence.

Values without a mark were called inactive. For some of these results: Potency and affinity values are given separately. Active and inactive are the calls of the source. Unless noted, the rule behind the calls is not given here.

Chain of Protein kinase 7 (PK7), Plasmodium falciparum 3D7 (PF3D7_0213400) (Q7YTF7 1-343): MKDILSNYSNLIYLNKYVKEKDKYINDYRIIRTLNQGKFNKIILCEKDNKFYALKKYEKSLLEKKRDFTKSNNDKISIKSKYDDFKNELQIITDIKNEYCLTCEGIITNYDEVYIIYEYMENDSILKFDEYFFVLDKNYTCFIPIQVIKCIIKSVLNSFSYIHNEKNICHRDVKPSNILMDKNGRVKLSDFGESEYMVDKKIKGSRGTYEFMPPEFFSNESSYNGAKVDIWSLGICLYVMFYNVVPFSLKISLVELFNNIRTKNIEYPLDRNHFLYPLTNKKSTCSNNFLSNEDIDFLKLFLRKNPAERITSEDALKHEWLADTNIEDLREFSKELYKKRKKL
Chain of Calcium-dependent protein kinase 1 (Plasmodium falciparum (isolate 3D7)) (P62344 whole entry, looked up): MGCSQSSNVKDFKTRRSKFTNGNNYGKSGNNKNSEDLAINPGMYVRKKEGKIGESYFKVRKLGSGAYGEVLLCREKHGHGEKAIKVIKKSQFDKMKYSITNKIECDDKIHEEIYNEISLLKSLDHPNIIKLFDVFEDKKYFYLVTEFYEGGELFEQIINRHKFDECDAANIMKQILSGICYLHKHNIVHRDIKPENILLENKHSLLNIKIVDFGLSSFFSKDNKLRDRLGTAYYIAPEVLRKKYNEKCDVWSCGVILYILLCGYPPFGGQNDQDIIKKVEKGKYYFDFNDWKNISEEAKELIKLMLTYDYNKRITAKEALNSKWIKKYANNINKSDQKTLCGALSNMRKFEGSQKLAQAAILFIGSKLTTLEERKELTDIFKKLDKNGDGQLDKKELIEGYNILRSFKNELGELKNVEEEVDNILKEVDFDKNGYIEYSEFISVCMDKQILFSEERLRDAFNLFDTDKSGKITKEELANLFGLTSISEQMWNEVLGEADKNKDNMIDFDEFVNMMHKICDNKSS
Chain of Calcium-dependent protein kinase 4 (Plasmodium falciparum (isolate 3D7)) (Q8IBS5 whole entry, looked up): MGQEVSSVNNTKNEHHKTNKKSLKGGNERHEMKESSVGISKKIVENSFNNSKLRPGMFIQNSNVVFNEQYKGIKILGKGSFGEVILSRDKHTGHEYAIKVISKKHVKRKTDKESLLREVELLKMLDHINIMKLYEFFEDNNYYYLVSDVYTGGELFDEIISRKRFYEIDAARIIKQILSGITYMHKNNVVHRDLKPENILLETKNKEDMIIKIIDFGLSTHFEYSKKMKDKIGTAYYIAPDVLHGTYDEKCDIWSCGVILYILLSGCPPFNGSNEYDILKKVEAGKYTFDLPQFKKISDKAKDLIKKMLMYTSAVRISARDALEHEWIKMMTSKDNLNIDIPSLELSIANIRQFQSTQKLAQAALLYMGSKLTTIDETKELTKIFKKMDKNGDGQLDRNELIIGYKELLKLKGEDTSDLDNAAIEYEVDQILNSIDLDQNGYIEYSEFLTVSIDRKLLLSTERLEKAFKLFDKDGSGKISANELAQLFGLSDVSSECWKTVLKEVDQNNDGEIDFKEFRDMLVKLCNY
Chain of Plasmodium falciparum protein kinase 6 (PK6, PF3D7_1337100) (Q8IDW1 1-305): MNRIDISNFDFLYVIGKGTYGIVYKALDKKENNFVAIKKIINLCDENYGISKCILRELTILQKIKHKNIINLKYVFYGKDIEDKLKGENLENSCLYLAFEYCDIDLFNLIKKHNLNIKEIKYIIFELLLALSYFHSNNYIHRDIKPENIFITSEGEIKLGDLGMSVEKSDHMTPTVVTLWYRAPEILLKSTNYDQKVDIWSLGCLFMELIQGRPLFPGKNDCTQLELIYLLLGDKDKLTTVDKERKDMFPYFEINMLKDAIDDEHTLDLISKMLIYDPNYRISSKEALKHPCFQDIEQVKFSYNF
Chain of L-lactate dehydrogenase (Plasmodium falciparum (isolate CDC / Honduras)) (Q27743 whole entry, looked up): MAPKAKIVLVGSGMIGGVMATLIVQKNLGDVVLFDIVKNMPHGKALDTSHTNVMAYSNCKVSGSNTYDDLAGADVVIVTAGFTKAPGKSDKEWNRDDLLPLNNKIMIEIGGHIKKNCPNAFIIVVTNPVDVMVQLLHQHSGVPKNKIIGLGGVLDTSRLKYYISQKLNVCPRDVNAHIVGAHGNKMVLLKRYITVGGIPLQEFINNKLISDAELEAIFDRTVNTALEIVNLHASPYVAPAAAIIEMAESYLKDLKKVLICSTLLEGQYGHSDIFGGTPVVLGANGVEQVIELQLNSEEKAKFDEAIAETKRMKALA

As for `Cc1[nH]nc2ccc(-c3cc(OC[C@@H](N)Cc4ccccc4)cnc3-c3ccc(OCc4cccc(F)c4)cc3)cc12`, the growth inhibition in experiment [1] is 59% (active); in experiment [4], 98% (active). Also, the inhibition in experiment [2] was 97% (active); in experiment [3], -5%. For the same compound, the result in experiment [5], in experiment [6], in experiment [7] and in experiment [8] was inactive.

For the compound `C=CCOC(=O)N1CCC(CNCc2cccc(-c3cccc(-c4nc5ccccc5[nH]4)c3)c2)C1` (stereo not given), the growth inhibition was 46% in experiment [1] and 100% (active) in experiment [4]. For the same compound, the values for the inhibition in experiment [2] and in experiment [3] were 16% and -3%, respectively. Besides, the result in experiment [5], in experiment [6], in experiment [7] and in experiment [8] was inactive.

For the compound `Cc1ccc(S(=O)(=O)c2nc(S(=O)(=O)c3ccccc3)sc2NCC2CCCO2)cc1` (stereo not given), the results for the growth inhibition in experiment [1] and in experiment [4] were 17% and 88% (active), respectively. For the same compound, the inhibition in experiment [2] was 4%; in experiment [3] it was 0%. The outcome in experiment [5], in experiment [6], in experiment [7] and in experiment [8] was inactive.

With `CCCCSc1ccc2nc(-c3c[nH]c4ccc(C#N)cc34)cn2c1`, the growth inhibition in experiment [1] is 37%; in experiment [4], 94% (active). Besides, the inhibition in experiment [2] and in experiment [3] was 3% each time. The outcome in experiment [5], in experiment [6], in experiment [7] and in experiment [8] was inactive.

Turning to `CCN(CC)CCn1c(=N)n(CC(=O)c2ccc(-c3ccccc3)cc2)c2ccccc21`, the growth inhibition was 38% in experiment [1] and 83% (active) in experiment [4]. Besides, the inhibition is 32% in experiment [2] and 0% in experiment [3]. For the same compound, the result in experiment [5], in experiment [6], in experiment [7] and in experiment [8] was inactive.

In the case of `Cc1[nH]c(C)c(-c2ccc(Oc3ccc(O)cc3)cc2)c(=O)c1Cl`, the growth inhibition in experiment [1] is 87% (active); in experiment [4] it was 91% (active). Also, the inhibition was -2% in experiment [2] and -3% in experiment [3]. Moreover, the result in experiment [5], in experiment [6], in experiment [7] and in experiment [8] was inactive.

`CC(C)NCc1cccc(-c2ccc(NS(=O)(=O)c3cccc4cccnc34)cc2)c1`: the growth inhibition is 10% in experiment [1] and 90% (active) in experiment [4]. In addition, the inhibition in experiment [2] was 21%; in experiment [3], 5%. In addition, the outcome in experiment [5], in experiment [6], in experiment [7] and in experiment [8] was inactive.

For the compound `N#Cc1cc([N+](=O)[O-])ccc1-n1nc(-c2cccc(Cl)c2)n(Cc2ccco2)c1=S`, the figures for the growth inhibition in experiment [1] and in experiment [4] were 100% (active) and 101% (active), respectively. Also, the inhibition in experiment [2] was 12%; in experiment [3], -1%. The result in experiment [5], in experiment [6], in experiment [7] and in experiment [8] was inactive.

Regarding `COc1ccc(N2CCN(CCCCNCc3ccc(NC(=O)c4cc(Cl)cc(Cl)c4)cc3)CC2)c(OC)c1`, the growth inhibition in experiment [1] was 99% (active); in experiment [4], 100% (active). For the same compound, the inhibition was 39% in experiment [2] and 0% in experiment [3]. The outcome in experiment [5], in experiment [6], in experiment [7] and in experiment [8] was inactive.

As for `COc1ccc(C2C(C(=O)Nc3cc(Cl)c(OC)cc3OC)c3ccccc3C(=O)N2C)cc1` (stereo not given), the growth inhibition in experiment [1] was 98% (active); in experiment [4], 101% (active). Moreover, the results for the inhibition in experiment [2] and in experiment [3] were 14% and 4%, respectively. Further, the result in experiment [5], in experiment [6], in experiment [7] and in experiment [8] was inactive.

On to `Cc1cc(N[C@@H](Cc2ccccc2)C(=O)NCCc2ccccc2)nc(NCC2CCCCC2)n1`, for which the growth inhibition in experiment [1] is 95% (active); in experiment [4] it was 101% (active). For the same compound, the inhibition was 24% in experiment [2] and -2% in experiment [3]. In addition, the result in experiment [5], in experiment [6], in experiment [7] and in experiment [8] was inactive.

In the case of `Cn1nc(-c2ccccc2F)c2cc(C(=O)NC3CCN(Cc4ccccc4)CC3)sc21`, the figures for the growth inhibition in experiment [1] and in experiment [4] were 34% and 97% (active), respectively. For the same compound, the inhibition was 5% in experiment [2] and 3% in experiment [3]. Besides, the outcome in experiment [5], in experiment [6], in experiment [7] and in experiment [8] was inactive.

Consider `COc1ccc2nccc([C@@H](O)CN3CCC(NCCOc4cc(C(F)(F)F)ccc4F)CC3)c2c1`, for which the growth inhibition in experiment [1] was 83% (active); in experiment [4], 100% (active). For the same compound, the inhibition in experiment [2] is 13%; in experiment [3] it was 2%. The result in experiment [5], in experiment [6], in experiment [7] and in experiment [8] was inactive.

For `CCOc1ccc(Cc2c(C)nc3nc(N)nc(N)c3c2C)cc1`, the growth inhibition is 7% in experiment [1] and 91% (active) in experiment [4]. In addition, the inhibition in experiment [2] is 63% (active); in experiment [3], 0%. Also, the outcome in experiment [5], in experiment [6], in experiment [7] and in experiment [8] was inactive.

Turning to `Cc1ccc(CCNCC(O)c2cccc(C(F)(F)F)c2)cc1` (stereo not given), the growth inhibition was 83% (active) in experiment [1] and 94% (active) in experiment [4]. Moreover, the inhibition was -3% in experiment [2] and 0% in experiment [3]. Moreover, the result in experiment [5], in experiment [6], in experiment [7] and in experiment [8] was inactive.

`CCC1CN2CCc3c([nH]c4ccccc34)C2CC1CC1=NCCc2c1[nH]c1ccc(OC)cc21` (stereo not given): the growth inhibition is 68% (active) in experiment [1] and 101% (active) in experiment [4]. Also, the inhibition in experiment [2] was 99% (active); in experiment [3] it was 1%. Moreover, the outcome in experiment [5], in experiment [6], in experiment [7] and in experiment [8] was inactive.

Regarding `COc1ccc(CCn2c(=N)c(C(=O)NCc3cccnc3)cc3c(=O)n4ccccc4nc32)cc1`, the values for the growth inhibition in experiment [1] and in experiment [4] were 5% and 98% (active), respectively. For the same compound, the values for the inhibition in experiment [2] and in experiment [3] were 16% and -2%, respectively. Further, the result in experiment [5], in experiment [6], in experiment [7] and in experiment [8] was inactive.

On to `COc1ccc(-c2cccc(NC(=O)c3ccc(Cl)cc3)c2)cc1CN(C)CCN(C)C`, for which the growth inhibition in experiment [1] was 61% (active); in experiment [4], 99% (active). In addition, the inhibition in experiment [2] was 37%; in experiment [3], 4%. Besides, the result in experiment [5], in experiment [6], in experiment [7] and in experiment [8] was inactive.

Regarding `O=C(/C=C/c1ccc(Cl)c(Cl)c1)NC1CCC(CN2CCC(c3nc4ncccc4[nH]3)CC2)CC1` (stereo not given), the growth inhibition was 2% in experiment [1] and 101% (active) in experiment [4]. The results for the inhibition in experiment [2] and in experiment [3] were 7% and -1%, respectively. The outcome in experiment [5], in experiment [6], in experiment [7] and in experiment [8] was inactive.

Turning to `O=C(c1cc(OC(F)(F)F)ccc1O)N1CCN(c2ccccc2)CC1`, the growth inhibition in experiment [1] was 1%; in experiment [4] it was 88% (active). Besides, the inhibition is -10% in experiment [2] and -4% in experiment [3]. Moreover, the result in experiment [5], in experiment [6], in experiment [7] and in experiment [8] was inactive.
